In all, about 2,300 compounds went through this assay and about 20 (0.9%) were called active. Many of the other results were omitted from the sample, so actives are more common in it than they were. A number with no mark means an inactive call.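 Rule for the calls: active = mean activation across replicates above 26.72%, the hit cutoff set for this confirmation screen; inactive = the rest.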

For this assay, the target named is G-protein coupled receptor 151 (Homo sapiens) (UniProt Q8TDV0). The assay can be described thus: GPR151 agonism via beta-arrestin recruitment – cell-based, PathHunter beta-arrestin, luminescence, set 2, confirmation (AID 1508608).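 Note: 0% = plate median of compound wells and 100% = EA reagent high control.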 The following applies: GPR151 PathHunter beta-arrestin cells, 90 min, at 11.2 µM, hits give high values; 100% = signal from added EA reagent unless noted. A general note: Recruitment of arrestin is a read-out of receptor activation apart from second messengers.
G-protein coupled receptor 151 (Homo sapiens), sequence (Q8TDV0 whole entry, looked up): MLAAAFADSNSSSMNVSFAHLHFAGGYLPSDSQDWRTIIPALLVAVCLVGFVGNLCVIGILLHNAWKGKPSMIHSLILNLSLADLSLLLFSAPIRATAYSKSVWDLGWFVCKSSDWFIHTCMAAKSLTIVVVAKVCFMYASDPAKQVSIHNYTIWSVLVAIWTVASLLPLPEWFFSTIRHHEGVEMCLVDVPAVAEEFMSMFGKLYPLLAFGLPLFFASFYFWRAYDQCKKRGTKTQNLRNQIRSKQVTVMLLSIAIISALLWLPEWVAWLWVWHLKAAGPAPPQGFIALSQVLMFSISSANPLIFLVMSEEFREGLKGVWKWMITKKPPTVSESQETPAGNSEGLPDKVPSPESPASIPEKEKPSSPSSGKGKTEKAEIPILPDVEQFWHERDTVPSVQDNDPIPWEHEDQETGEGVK
As for `CCCCn1c(C)c(C(=O)OCC)c2cc(OC(=O)CCC)c3ccccc3c21`, the activation is 1.16%.
`COCCOC(=O)C1=C(C)OC(N)=C(C#N)C12C(=O)N(CC(=O)OC)c1ccccc12` (stereo not given): the activation was -4.79%.
With `O=C(Nc1ccc(Cl)cc1C(=O)c1ccccc1)c1cc([N+](=O)[O-])ccc1Cl` the figure was -4.58%; with `C[C@H]1CC[C@@H]2[C@@H](C)[C@H]3[C@H](CC4[C@@H]5CC=C6CC(O[C@@H]7O[C@H](CO)C(O[C@@H]8O[C@@H](C)[C@H](O)[C@@H](O)[C@H]8O)[C@H](O)[C@H]7O[C@@H]7O[C@@H](C)[C@H](O)[C@@H](O)[C@H]7O)CC[C@]6(C)[C@H]5CC[C@@]43C)N2C1` (stereo not given in full), 81.8% (active).
With `CCOC(=O)c1nc2ccccc2c(=O)n1-c1ccc(C)cc1Br`, the activation was -0.06%.
Consider `CCn1c(/C=C/C=C2\N(C)c3ccccc3C2(C)C)[n+](Cc2ccccc2)c2ccccc21`, for which the activation was 35.2% (active).
Take `CCCCOc1ccc(C(=O)Nc2ccc(Cl)cc2C(=O)c2ccccc2)cc1`: the activation is -0.96%.
For `C[C@@H]1O[C@@H](O[C@H]2C[C@@H](O)[C@]3(CO)[C@H]4[C@H](O)C[C@]5(C)[C@@H](C6=CC(=O)OC6)CC[C@]5(O)[C@@H]4CC[C@]3(O)C2)[C@H](O)[C@H](O)[C@H]1O`, the activation was 13.4% [setting not given].
`CC[n+]1c(/C=C/C=C2\N(C)c3ccccc3C2(C)C)n(-c2ccccc2)c2ccc(C)cc21`: the activation is 19.5%.
With `CC[n+]1c(/C=C/C=C2\N(C)c3ccccc3C2(C)C)n(-c2ccccc2)c2cc(Cl)ccc21` the figure was 13.7%.
